In PubChem BioAssay (EPA / NIEHS):
Inconclusive results are not listed. More than one record can exist for a structure, and the calls need not agree. Activity calls are given as the source filed them. How the source made its calls, unless noted: active means hit-call score of the fitted dose curve at least 0.9, where 1 is the maximum; inconclusive means response in the unintended direction; inactive means score below 0.9.

Legend:
[1] = read-out: xenobiotic metabolism (CYP1A1), CYP1A1 (gene 1543); test: CLD_CYP1A1_48hr: CellzDirect (CLD) Gene Expression Assay for xenobiotic metabolism (CYP1A1) at 48 hours (AID 2283705)
Outline: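 Primary human hepatocytes from two donors dosed daily for two days at multiple concentrations, 0.2% DMSO vehicle; CYP1A1 mRNA induction at 48 h by qNPA chemiluminescence. Cytotoxicity noted by phase-contrast morphology.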

[2] = read-out: Glyceraldehyde-3-phosphate dehydrogenase (Homo sapiens) (UniProt P04406); test: CLD_GAPDH_48hr: CellzDirect (CLD) Gene Expression Assay for Baseline Control (Glyceraldehyde 3-phosphate dehydrogenase) at 48 hours (AID 2283706);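 further: active means higher GAPDH mRNA than DMSO vehicle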
Outline: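 Primary human hepatocytes dosed daily for two days with fresh chemical at multiple concentrations, 0.2% DMSO vehicle; GAPDH mRNA measured at 48 h by quantitative nuclease protection assay with chemiluminescence, fitted upward relative to DMSO as background control.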

[3] = read-out: glucuronosyltransferase (UGT1A1), UGT1A1 (gene 54658); test: CLD_UGT1A1_48hr: CellzDirect (CLD) Gene Expression Assay for glucuronosyltransferase (UGT1A1) at 48 hours (AID 2283709);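 further: actives increase expression relative to DMSO so potency refers to induction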
Outline: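 Human primary hepatocytes dosed daily for two days (0.2% DMSO vehicle), harvested at 48 h. UGT1A1 mRNA induction measured by quantitative nuclease protection assay with chemiluminescence; gain of signal versus DMSO; cytotoxicity flagged from morphology.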

[4] = CEETOX_H295R_MTT_cell_viability: Viability Assessment in the CeeTox HT-H295R MTT Assay (AID 2283718; active means hit-call score of the fitted dose curve at least 0.9, where 1 is the maximum; inactive means score below 0.9;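 on AC50: curve fitted both ways so AC50 may mark viability loss or gain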)
Outline: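 Human H295R adrenal cells, prestimulated 48 h with 10 uM forskolin, were exposed 48 h to chemicals in 0.1% DMSO. Viability was measured in the same wells by MTT (0.5 mg/ml, 4 h, 37 C), absorbance 570/650 nm, as percent of controls.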

[5] = Tanguay_ZF_120hpf_ActivityScore_legacy: (Legacy) Oregon State University Tanguay Lab 120 Hour Post-fertilization zebrafish Assay Score for Activity (AID 2283742);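 on AC50: dechorionated Tropical 5D wild-type zebrafish embryos held singly per well; static exposure from 6 hpf until 120 hpf at 28 °C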
Outline: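 Dechorionated Tropical 5D embryos, one per well from 6 hpf, statically exposed to 120 hpf at 28 °C in 0.64% DMSO. Mortality and malformations scored binary by brightfield microscopy; activity score combines 18 endpoints, fitted positively versus DMSO.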

[6] = STM_H9_OrnithineISnorm_perc: Stemina devTOX quickPredict H9 human embryonic stem cell (hESC)-based Assay for Ornithine (ORN) Metabolite Biomarker, Normalized (AID 2283712; active means hit-call score of the fitted dose curve at least 0.9, where 1 is the maximum; inactive means score below 0.9;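 further: ornithine released into spent medium during last day measured by mass spectrometry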)
Outline: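 H9 human embryonic stem cells kept pluripotent receive test chemical over 72 h, refreshed daily by media exchange. Media from the closing 24 h is deproteinized and analysed by UPLC-HRMS on an amide column; ornithine signal is scaled to labelled standard and vehicle.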

[7] = STM_H9_CystineISnorm_perc: Stemina devTOX quickPredict H9 human embryonic stem cell (hESC)-based Assay for Cystine (CYSS) Metabolite Biomarker, Normalized (AID 2283713; active means hit-call score of the fitted dose curve at least 0.9, where 1 is the maximum; inactive means score below 0.9)
Outline: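 H9 hESC, pluripotent; compound 72h, re-dosed q24h with medium change. Last-24h medium → 40% acetonitrile deproteinization → UPLC-HRMS. CYSS area / C13-CYSS standard, then % of 0.1% DMSO median.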

[8] = STM_H9_OrnCyssISnorm_ratio: Stemina devTOX quickPredict H9 human embryonic stem cell (hESC)-based Assay for Ornithine (ORN):Cystine (CYSS) Ratio (AID 2283714)
Outline: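 Undifferentiated H9 hESCs exposed 72 h, media and compound replaced every 24 h; final 24-h conditioned media deproteinized and analysed by UPLC-HRMS against C13 spike-ins. Value is the internal-standard-normalized ORN/CYSS ratio versus 0.1% DMSO.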

[9] = ArunA_CellTiter_hNC: Viability Assessment in the ArunA Biomedical's Oris Neural Crest (hNC) Cell Migration Assay (AID 2283752)
Outline: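 Cell titer was measured with the CellTiter Aqueous One reagent after 72 h of chemical dosing. Cells were H9-derived embryonic neural crest stem cells seeded on Matrigel, 60,000 per well, and given 16 h at 37C beforehand.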

[10] = ArunA_CellTiter_hNP: Viability Assessment in the ArunA Biomedical's Oris Neural Crest (hNC) Cell Migration Assay (AID 2283753)
Outline: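 H9-derived hNP1 neuroprogenitors, 60,000/well on Matrigel, cultured 16 h, then 72 h chemical exposure in test medium. Cell titer via CellTiter Aqueous One; positive-direction fit vs DMSO.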

[11] = ArunA_Migration_hNP: ArunA Biomedical's Oris Neuroprogenitor (hNP) Cell Migration Assay (AID 2283754)
Outline: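 Human H9-derived hNP1 neuroprogenitors on Matrigel with LIF/bFGF, plated around seeding stoppers for 16 h at 37C; stoppers removed at start of 72 h chemical exposure. Calcein-AM staining, fluorescence 494/517 nm in detection zone; loss-of-signal vs DMSO; cytochalasin D control.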

[12] = ArunA_Migration_hNC: ArunA Biomedical's Oris Neural Crest (hNC) Cell Migration Assay (AID 2283755)
Outline: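 Human H9-derived neural crest stem cells, 60,000/well on Matrigel, 16 h at 37C, then 72 h chemical exposure after seeding-stopper removal. Migration into detection zone read as calcein-AM fluorescence (ex494/em517), relative to DMSO.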

[13] = ArunA_NOG_NucleusCount: ArunA Biomedical's Neurite Outgrowth (NOG) Assay for Nucleus Count (AID 2283756)
Outline: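 Human H9-derived differentiated neurons were exposed for 48 h right after seeding. Hoechst-stained nuclei gated by size and intensity were counted by automated high-content imaging as viable neurons. Loss of signal vs DMSO.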

[14] = ArunA_NOG_NeuriteLength: ArunA Biomedical's Neurite Outgrowth (NOG) Assay for Neurite Length (AID 2283757)
Outline: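 Differentiated human H9-derived neurons were exposed for 48 h from seeding, then stained with Hoechst and βIII-tubulin. Automated high-content imaging gave total neurite length per valid neuron, counting processes >10 um. Loss of signal was scored versus DMSO.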

[15] = ArunA_NOG_NeuritesPerNeuron: ArunA Biomedical's Neurite Outgrowth (NOG) Assay for Neurites Per Neuron (AID 2283758)
Outline: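 Differentiated human H9-derived neurons exposed to chemicals for 48 h from seeding, then stained with Hoechst and βIII-tubulin/DyLight 488. Automated imaging counted neurites (processes >10 um) per valid neuron; loss of signal versus DMSO scored.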

[16] = ArunA_NOG_BranchPointsPerNeurite: ArunA Biomedical's Neurite Outgrowth (NOG) Assay for Branch Points Per Neurite (AID 2283759)
Outline: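 Automated image analysis traced neurites (processes >10 um) from valid cell bodies after Hoechst and βIII-tubulin staining. hNN cells from H9 embryonic stem cells, 48 h exposure. Fitted bidirectionally against DMSO.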

[17] = read-out: alkyl and aryl transferase (GSTA2), GSTA2 (gene 2939); test: CLD_GSTA2_48hr: CellzDirect (CLD) Gene Expression Assay for alkyl and aryl transferase (GSTA2) at 48 hours (AID 2283708);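 further: active means mRNA induction above DMSO vehicle baseline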
Outline: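 Primary human hepatocytes dosed daily for two days (0.2% DMSO vehicle), harvested at 48 h. GSTA2 mRNA induction measured by quantitative nuclease protection assay with chemiluminescent imaging, fitted for gain of signal relative to DMSO.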

[18] = read-out: sulfotransferase (SULT2A), SULT2A1 (gene 6822); test: CLD_SULT2A_48hr: CellzDirect (CLD) Gene Expression Assay for sulfotransferase (SULT2A) at 48 hours (AID 2283710);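 further: hits raise SULT2A1 transcript above the 0.2% DMSO vehicle baseline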
Outline: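 Primary human hepatocytes (two donor preparations) dosed daily for two days with chemicals at multiple concentrations, vehicle 0.2% DMSO; SULT2A1 mRNA induction at 48 h by quantitative nuclease protection assay, chemiluminescent read-out, fitted for gain of signal versus DMSO.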

[19] = tested on: chicken Androgen Receptor (AR), gene 422165; test: ATG_chAR_XSP1: Attagene TRANS-FACTORIAL Multi-Species (XSP1) HepG2 Assay for chicken Androgen Receptor (AR) (AID 2283768)
Outline: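 HepG2 cells transiently transfected with multiplexed GAL4-UAS reporter units expressing chimeric chicken AR-Gal4; 3 nM 6-alpha-fluorotestosterone for partial AR stimulation; 24 h after dosing, reporter mRNA by RT-PCR and capillary electrophoresis, gain-of-signal versus DMSO.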

[20] = tested on: frog Androgen Receptor (AR), gene 399456; test: ATG_frAR_XSP1: Attagene TRANS-FACTORIAL Multi-Species (XSP1) HepG2 Assay for frog Androgen Receptor (AR) (AID 2283770)

Measured: AC50

Glyceraldehyde-3-phosphate dehydrogenase (Homo sapiens), sequence (P04406 whole entry, looked up): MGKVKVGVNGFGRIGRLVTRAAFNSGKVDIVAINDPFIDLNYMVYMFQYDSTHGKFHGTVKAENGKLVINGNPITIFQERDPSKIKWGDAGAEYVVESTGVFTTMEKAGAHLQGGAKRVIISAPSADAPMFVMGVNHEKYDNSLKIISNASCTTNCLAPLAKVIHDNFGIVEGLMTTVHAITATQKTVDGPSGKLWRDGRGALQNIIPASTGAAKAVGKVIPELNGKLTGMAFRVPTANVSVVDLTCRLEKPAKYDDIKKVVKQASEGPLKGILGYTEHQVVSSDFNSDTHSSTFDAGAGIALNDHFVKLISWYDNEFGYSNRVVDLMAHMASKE

COc1nc(C)nc(NC(=O)NS(=O)(=O)c2ccccc2Cl)n1
inactive: [1] | [2] | [3]

CNC(=S)S
inactive: [1] | [2] | [3] | [4] | [5]

COc1nc(C)nc(NC(=O)NS(=O)(=O)c2ccccc2CCC(F)(F)F)n1
inactive: [1] | [3]

CON(C)C(=O)Nc1ccc(Cl)c(Cl)c1
inactive: [3] | [4] | [5]
active: [1] 3.68 µM | [6] 50 µM | [7] 73.3 µM | [8] 71.7 µM

O=C(O)COc1nc(Cl)c(Cl)cc1Cl
inactive: [1] | [2] | [3] | [5]

CCNc1nc(Cl)nc(NCC)n1
active: [1] 3.92 µM | [6] 0.053 µM
inactive: [2] | [3] | [7] | [8] | [4] | [5]

N#Cc1nn(-c2c(Cl)cc(C(F)(F)F)cc2Cl)c(N)c1S(=O)C(F)(F)F (configuration not stated)
inactive: [1] | [2] | [3] | [5] | [16]
active: [6] 35.5 µM | [7] 88.7 µM | [8] 81.7 µM | [9] 43.8 µM | [10] 36.8 µM | [11] 50 µM | [12] 30.9 µM | [13] 23.2 µM | [14] 31.8 µM | [15] 32 µM

CC1COC(Cn2cncn2)(c2ccc(Oc3ccc(Cl)cc3)cc2Cl)O1 (configuration not stated)
inactive: [2] | [3] | [5]
active: [1] 2 µM | [6] 3.93 µM | [7] 2.87 µM | [8] 3.88 µM | [4] 0.0749 µM

COc1nc(NC(C)C)nc(NC(C)C)n1
active: [1] 4.52 µM | [7] 13.5 µM | [8] 14.6 µM
inactive: [3] | [6] | [4] | [5]

OC(c1ccc(Cl)cc1)(c1cncnc1)c1ccccc1Cl (configuration not stated)
inactive: [1] | [3] | [5]
active: [17] 15.8 µM | [6] 50 µM | [8] 77.7 µM | [4] 77.2 µM

CN(C)C(=S)SSC(=S)N(C)C
active: [1] 29.7 µM | [6] 17.7 µM | [7] 14.5 µM | [8] 16.2 µM | [5] 9.8 µM
inactive: [2]

CCCCNC(=O)n1c(NC(=O)OC)nc2ccccc21
active: [1] 33.1 µM | [6] 6.13 µM | [7] 8.39 µM | [8] 6.59 µM | [4] 0.015 µM
inactive: [2] | [3] | [5]

COC(=O)C(C)Oc1ccc(Oc2ccc(Cl)cc2Cl)cc1 (configuration not stated)
active: [3] 20 µM
inactive: [1] | [2] | [3] | [5]

CCCC1COC(Cn2cncn2)(c2ccc(Cl)cc2Cl)O1 (configuration not stated)
active: [1] 20 µM | [6] 85.5 µM | [7] 33.6 µM | [8] 57.5 µM | [5] 42.8 µM
inactive: [3] | [4]

CCOC(=O)C(Cl)Cc1cc(-n2nc(C)n(C(F)F)c2=O)c(F)cc1Cl (configuration not stated)
inactive: [1] | [3] | [18]
active: [4] 0.0412 µM | [5] 2.02 µM

Cc1ccc(-c2c(Cl)nc(C#N)n2S(=O)(=O)N(C)C)cc1
inactive: [2]
active: [1] 20 µM | [5] 2.27 µM

C=CC1(C)OC(=O)N(c2cc(Cl)cc(Cl)c2)C1=O (configuration not stated)
inactive: [1] | [2] | [3] | [6] | [7] | [8] | [4] | [5]

CCNc1nc(Cl)nc(NC(C)C)n1
active: [1] 20 µM | [3] 9.63 µM | [6] 0.12 µM | [7] 42.3 µM | [8] 50 µM
inactive: [2] | [4] | [5]

CCCCOC(=O)c1ccccc1C(=O)OCCCC
active: [6] 76.3 µM | [7] 50 µM | [8] 56 µM
inactive: [1] | [2] | [3] | [4] | [5] | [19]

N#Cc1cc(Br)c(O)c(Br)c1
inactive: [1] | [2] | [3]
active: [5] 23.8 µM

CC(C)(C)c1ccc(CSc2cnn(C(C)(C)C)c(=O)c2Cl)cc1
active: [6] 0.0663 µM | [7] 0.171 µM | [8] 0.091 µM | [5] 40.3 µM | [11] 0.0196 µM | [12] 0.0516 µM
inactive: [1] | [2] | [3] | [9] | [10] | [13] | [16] | [19]

CCCCNC(=O)OCC#CI
inactive: [1] | [2]
active: [5] 15.8 µM

COP(=S)(OC)Oc1nc(Cl)c(Cl)cc1Cl
inactive: [1] | [2] | [3] | [4] | [5]
active: [19] 3.31 µM | [20] 5.58 µM

COc1ccc(C(c2ccc(OC)cc2)C(Cl)(Cl)Cl)cc1
inactive: [6] | [7] | [8] | [5]
active: [1] 20 µM | [3] 8.36 µM

C=CCC1=C(C)C(OC(=O)C2C(C=C(C)C)C2(C)C)CC1=O (configuration not stated)
inactive: [1] | [17] | [5]
active: [3] 11.1 µM | [4] 9.99 µM

CCCCC(CC)COC(=O)c1ccccc1C(=O)OCC(CC)CCCC (configuration not stated)
active: [7] 30 µM | [8] 30.9 µM
inactive: [1] | [2] | [3] | [6] | [4] | [5]

C=CCC1=C(C)[C@@H](OC(=O)[C@@H]2[C@@H](C=C(C)C)C2(C)C)CC1=O
active: [9] 0.992 µM
inactive: [10] | [11] | [13]

C#CCOS(=O)OC1CCCCC1Oc1ccc(C(C)(C)C)cc1 (configuration not stated)
active: [20] 2.11 µM
